This is part of a sample that, as a whole, favours compounds with a hit. Of some 83,000 tested, about 20% had one in any assay.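 Single-dose data. Exposure time 48 hours. Values below 10 considered active.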 Calls of active or inactive are those of the source.

The test system of the assay is SK-MEL-28 melanoma. Kind of assay: NCI-60 one-dose screen, 48 h (100 = growth as untreated, 0 = no growth, -100 = all killed). The conditions noted are these: 10 µM unless noted. Here is the method: Growth inhibition of the SK-MEL-28 human tumor cell line is measured as a screen for anti-cancer activity. Cells are grown in 96 well plates and exposed to the test compound for 48 hours. Compounds are tested at a single concentration, which is 10^-5 M for most compounds. The reported endpoint is percent growth (GI% or GIPRCNT), where numbers from 0 - 100% represent growth inhibition, and numbers from -100% - 0 represent cell death. For example, a value of 40 represents 60% growth inhibition. A value of 0 means no net growth occurred over the course of the experiment. A value of -40 indicates 40% of cells at the beginning of the experiment died by the end of the experiment. A value of -100 means all cells are dead at the end of the experiment.
NCI-60 Human Tumor Cell Lines Screen was performed using the standard one-dose NCI protocol, which is described in more detail at https://dtp.cancer.gov/discovery_development/nci-60/default.htm.
Compounds with GIPRCNT values below 10 were considered active. Activity score was based on GIPRCNT using the following formula: […]
Score is 0 for GIPRCNT values of 100 or above, 50 for GIPRCNT values of 0, and 100 for GIPRCNT values of -100.
In the case of `COc1nc2ccccc2cc1/C=[N+](\[O-])c1ccccc1`, the growth is 101% (inactive). For `Cc1c(N2CCCCC2)[nH]c2ccccc12` the value was 133% (inactive); for `CC1(C)CCC[C@]23C(=O)O[C@](O)(C(=O)C4=C[C@@](C)(/C=C/CCCc5ccc6ccc7cccc8ccc5c6c78)CC[C@@]42O)[C@@H]13`, -86.6% (active); for `CC1=C(C(=O)c2ccccc2)C(c2ccc3c(c2)OCO3)NC(=S)N1` (stereo not given), 70.9% (inactive). For `CCOc1cc(\C=N/N=C(N)/C(N)=N\N=C/c2ccc(O)c(OCC)c2)ccc1O`, the growth is 103% (inactive). In the case of `N#C/C(=C\c1cccc2cnccc12)N1N=NC2C=CC=CC21` (stereo not given), the growth was 43.8% (inactive). Turning to `COc1cc2c(cc1-c1c(C)noc1C)ncc1nc(C3CCOCC3)n(C3CCC(OC(F)F)CC3)c12` (stereo not given), the growth is 71.1% (inactive). In the case of `O=c1ccc2c(ccc3ncccc32)o1`, the growth is 113% (inactive). In the case of `CN1CCN(Cc2ccc(NC(=O)c3cncc(C#Cc4cnc(N)c5ncccc45)c3)cc2Cl)CC1`, the growth is 45.1% (inactive). For `CSc1nc(CC(C)C)c(C#N)c(=O)n1C` the value was 68.3% (inactive); for `O=C(CNc1ncco1)Nc1ccc(S(=O)(=O)c2ccc(NC(=O)CNc3ncco3)cc2)cc1`, 58.1% (inactive); for `Cn1cc(-c2csc(-c3cn(C)c4ccc(F)cc34)n2)c2cnccc21`, -95.9% (active).

For `Cc1ccc(-c2nn(CC(=O)N3CCOCC3)c(N)c2C#N)cc1`, the growth was 102% (inactive). Turning to `O=C(Nc1ccc(Oc2cccc(F)c2)c(Cl)c1)c1cnccn1`, the growth was 60.6% (inactive). For `O=C(Nc1ncc(Cc2ccccc2Cl)s1)c1ccc2c(c1)OCCO2` the value was 76.3% (inactive). For `NC(=O)[C@@H]1Cc2ccccc2CN1C(=O)c1ccc2c(c1)Cc1ccccc1-2` the value was 116% (inactive). For `N#C/C(Sc1nc2sc3c(c2c(=O)n1Cc1ccccc1)CCCC3)=C1/SC=C(c2ccc(Cl)cc2)N1c1ccccc1` the value was 109% (inactive); for `Cn1cc(-c2ccc3occ(-c4cccc(-c5ccncc5)c4)c3n2)cn1`, 30.6% (inactive); for `C(CCCSC1=NCCN1)CCSC1=NCCN1`, 113% (inactive).

For `Cc1oc2ccc(O)c(CN3CCCCCC3)c2c1C(=O)Nc1ccc(C(F)(F)F)cc1`, the growth is 76.9% (inactive). Turning to `O=C(/C=C/C12c3ccccc3C(c3ccccc31)C1C(=O)NC(=O)C12)c1cccs1` (stereo not given), the growth was 45.8% (inactive). Take `Nc1ccc(N)c2c1C(=O)c1cccc([N+](=O)[O-])c1C2=O`: the growth was 102% (inactive).

As to `O=c1c(Cc2ccc(F)cc2)cc(-c2ccccc2)nn1C/C(=N/O)c1ccccc1`, the growth was 62% (inactive). For `CCCN1C2CCC1/C(=C\c1ccc(OC)cc1)C(=O)/C2=C/c1ccc(OC)cc1` the value was 82.7% (inactive). For the compound `COc1cccc(C(=O)Nc2cccc(NC(=O)c3ccccn3)c2)c1`, the growth was 97.5% (inactive). For `COc1cc(C2CC(c3cccc(Nc4ccncc4)c3)=Nc3c(N)ncnc3N2)cc(OC)c1OC` (stereo not given) the value was 102% (inactive).

As for `COc1cccc(-c2nn(-c3ccccc3)cc2-c2ccnc(-c3cccnc3)c2)c1`, the growth was 100% (inactive). On to `CN1C(=O)N(C)C2C1NN=c1s/c(=C\c3ccc(F)cc3)c(=O)n12` (stereo not given), for which the growth was 59.4% (inactive). For `O=C(Oc1ccccc1)c1cc(O)c(O)c(O)c1` the value was 89.9% (inactive).

For the compound `Cc1[nH]c(C(=O)Nc2ccccc2OC2CCNC2)c(Cl)c1Cl` (stereo not given), the growth was 106% (inactive). For `CCOC(=O)C1=C(c2ccccc2)N=C2N(c3ccccc3)N=C(C(C)=O)N2C1c1ccc(Br)cc1` (stereo not given) the value was 99.9% (inactive); for `COC(=O)c1nc(-c2ccccc2)oc1S(=O)(=O)NCC(c1ccc(Cl)cc1)N1CCCCC1` (stereo not given), 99.7% (inactive); for `COC(=O)CNC(=O)c1ccc(NC(=O)c2[nH]c(C)c(Cl)c2Cl)c(O[C@H]2CCNC2)c1`, 115% (inactive). On to `CCN1C(=O)N(CC)C2C1NC(=S)N2/N=C/C=C/c1cccs1` (stereo not given), for which the growth was 49.2% (inactive). On to `O=c1n(C2OC(CO)C(O)C2O)ccc2nccn12` (stereo not given), for which the growth is 113% (inactive). With `CC(=O)/C(Br)=C/c1ccc(Br)o1`, the growth is 60.8% (inactive).

Turning to `COc1cc2c(c(OC)c1OC)CCC(c1cccc(C(=O)Nc3ccc([N+](=O)[O-])cc3)c1)O2` (stereo not given), the growth is 61.9% (inactive). On to `O=C1C(c2c(O)[nH]c3ncccc23)=Nc2ccccc21`, for which the growth is 123% (inactive). Turning to `NCCCCCNc1noc(Cc2c[nH]c3cc(Br)ccc23)n1`, the growth was 40.2% (inactive). For `CC(=O)O[C@H]1C[C@@]2(C)[C@@H](C[C@@H](O)[C@H]3[C@@]4(C)CC[C@H](N5CCCC5)[C@@H](C)[C@@H]4CC[C@@]32C)/C1=C(\CCC=C(C)C)C(=O)O` the value was 92.9% (inactive).

The values are drawn from PubChem BioAssay (NCI).
